What was measured:
Experiment in all cases: thermal shift delta Tm vs DMSO control; higher = stronger stabilization (binding)
Settings in all cases: 12.5 µM; protein concentration 2 µM
LOC_OS02G45750-cb003 = tested on: LOC_OS02G45750-cb003
Procedure, shortened: (§1)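 Heating from 25°C to 95°C at 0.05°C/s, fluorescence was recorded for 19.5 μl wells of 2 μM E. coli-expressed, purified rice kinase domain in 100 mM potassium phosphate pH 7.5, 150 mM NaCl, 10% glycerol and 5 × SYPRO Orange with compound in DMSO. Boltzmann fits gave melting temperatures for this differential scanning fluorimetry assay. The shift reported is the mean of three replicates against the DMSO-only protein.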

LOC_OS02G54510-cb004 = tested on: LOC_OS02G54510-cb004
Procedure, shortened: as §1

LOC_OS03G04050-cb001 = tested on: LOC_OS03G04050-cb001
Procedure, shortened: as §1

LOC_OS03G12390-cb001 = tested on: LOC_OS03G12390-cb001
Procedure, shortened: as §1

LOC_OS03G27990-cb004 = tested on: LOC_OS03G27990-cb004
Procedure, shortened: as §1

LOC_OS03G50450-cb001 = tested on: LOC_OS03G50450-cb001
Procedure, shortened: as §1

LOC_OS03G50810-cb003 = tested on: LOC_OS03G50810-cb003
Procedure, shortened: as §1

LOC_OS04G35114-cb001 = tested on: LOC_OS04G35114-cb001
Procedure, shortened: as §1

LOC_OS04G38480-cb003 = tested on: T1, LOC_OS04G38480-cb003
T1 sequence (whole entry): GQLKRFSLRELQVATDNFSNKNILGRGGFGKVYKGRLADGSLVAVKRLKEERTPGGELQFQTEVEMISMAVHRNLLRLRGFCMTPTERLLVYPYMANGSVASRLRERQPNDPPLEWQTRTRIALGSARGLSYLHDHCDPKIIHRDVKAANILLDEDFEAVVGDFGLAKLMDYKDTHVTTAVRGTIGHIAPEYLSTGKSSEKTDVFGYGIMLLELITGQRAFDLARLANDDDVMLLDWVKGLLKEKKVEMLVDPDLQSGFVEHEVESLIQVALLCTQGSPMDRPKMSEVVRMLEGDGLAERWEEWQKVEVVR
Procedure, shortened: as §1

LOC_OS04G41100-cb001 = tested on: T2, LOC_OS04G41100-cb001
T2 sequence (whole entry): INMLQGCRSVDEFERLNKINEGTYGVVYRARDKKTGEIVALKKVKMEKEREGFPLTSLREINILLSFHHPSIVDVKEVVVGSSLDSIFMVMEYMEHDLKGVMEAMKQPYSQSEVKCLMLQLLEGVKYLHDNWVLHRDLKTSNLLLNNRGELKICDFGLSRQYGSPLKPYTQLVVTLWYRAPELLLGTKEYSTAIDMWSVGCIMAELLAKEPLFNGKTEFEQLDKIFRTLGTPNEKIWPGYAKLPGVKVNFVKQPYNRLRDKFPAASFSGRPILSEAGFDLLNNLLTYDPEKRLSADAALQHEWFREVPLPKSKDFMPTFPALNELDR
Procedure, shortened: as §1

LOC_OS04G57630-cb004 = tested on: LOC_OS04G57630-cb004
Procedure, shortened: as §1

LOC_OS05G07850-cb002 = tested on: LOC_OS05G07850-cb002
Procedure, shortened: as §1

LOC_OS05G16824-cb004 = tested on: LOC_OS05G16824-cb004
Procedure, shortened: as §1

LOC_OS05G28520-cb001 = tested on: LOC_OS05G28520-cb001
Procedure, shortened: as §1

LOC_OS05G30820-cb001 = tested on: LOC_OS05G30820-cb001
Procedure, shortened: as §1

LOC_OS05G43570-cb004 = tested on: LOC_OS05G43570-cb004
Procedure, shortened: as §1

LOC_OS06G16330-cb003 = tested on: LOC_OS06G16330-cb003
Procedure, shortened: as §1

LOC_OS06G22820-cb001 = tested on: T3, LOC_OS06G22820-cb001
T3 sequence (whole entry): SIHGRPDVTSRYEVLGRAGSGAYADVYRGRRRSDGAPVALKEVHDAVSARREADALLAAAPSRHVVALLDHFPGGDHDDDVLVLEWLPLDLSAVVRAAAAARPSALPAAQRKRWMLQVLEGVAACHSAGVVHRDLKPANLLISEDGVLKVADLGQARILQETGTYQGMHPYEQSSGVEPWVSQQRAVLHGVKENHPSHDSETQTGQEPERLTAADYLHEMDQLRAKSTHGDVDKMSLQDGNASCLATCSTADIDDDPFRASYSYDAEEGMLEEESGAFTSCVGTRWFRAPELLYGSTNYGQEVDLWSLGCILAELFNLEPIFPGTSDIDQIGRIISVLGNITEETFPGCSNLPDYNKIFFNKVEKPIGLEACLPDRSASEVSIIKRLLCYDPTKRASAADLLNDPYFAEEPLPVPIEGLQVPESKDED
Procedure, shortened: as §1

LOC_OS07G06570-cb004 = tested on: LOC_OS07G06570-cb004
Procedure, shortened: as §1

LOC_OS07G07230-cb001 = tested on: LOC_OS07G07230-cb001
Procedure, shortened: as §1
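Further: purified Escherichia coli-expressed rice kinase domain construct.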

Sequence of LOC_OS06G16330-cb003 (as listed by the source): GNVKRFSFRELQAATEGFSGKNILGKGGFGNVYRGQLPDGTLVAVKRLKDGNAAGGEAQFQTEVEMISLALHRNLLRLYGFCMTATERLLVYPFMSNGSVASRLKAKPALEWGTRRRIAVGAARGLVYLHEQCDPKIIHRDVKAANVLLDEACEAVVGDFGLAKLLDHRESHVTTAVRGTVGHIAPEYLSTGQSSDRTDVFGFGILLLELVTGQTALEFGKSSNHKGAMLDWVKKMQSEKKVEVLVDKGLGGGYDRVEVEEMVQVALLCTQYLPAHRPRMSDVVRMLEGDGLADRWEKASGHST

SMILES | thermal shift delta Tm (LOC_OS02G45750-cb003) [°C] | thermal shift delta Tm (LOC_OS02G54510-cb004) [°C] | thermal shift delta Tm (LOC_OS03G04050-cb001) [°C] | thermal shift delta Tm (LOC_OS03G12390-cb001) [°C] | thermal shift delta Tm (LOC_OS03G27990-cb004) [°C] | thermal shift delta Tm (LOC_OS03G50450-cb001) [°C] | thermal shift delta Tm (LOC_OS03G50810-cb003) [°C] | thermal shift delta Tm (LOC_OS04G35114-cb001) [°C] | thermal shift delta Tm (LOC_OS04G38480-cb003) [°C] | thermal shift delta Tm (LOC_OS04G41100-cb001) [°C] | thermal shift delta Tm (LOC_OS04G57630-cb004) [°C] | thermal shift delta Tm (LOC_OS05G07850-cb002) [°C] | thermal shift delta Tm (LOC_OS05G16824-cb004) [°C] | thermal shift delta Tm (LOC_OS05G28520-cb001) [°C] | thermal shift delta Tm (LOC_OS05G30820-cb001) [°C] | thermal shift delta Tm (LOC_OS05G43570-cb004) [°C] | thermal shift delta Tm (LOC_OS06G16330-cb003) [°C] | thermal shift delta Tm (LOC_OS06G22820-cb001) [°C] | thermal shift delta Tm (LOC_OS07G06570-cb004) [°C] | thermal shift delta Tm (LOC_OS07G07230-cb001) [°C]
Oc1ccc(Nc2nc(-c3ccc(Cl)cc3)cs2)cc1 | 0.87 | -1.06 | 1.13 | 1.19 | 1.07 | 1.19 | 1.34 | 2.45 | -1.18 | 0.69 | 0.01 | 3.59 | -0.03 | 0.45 | 1.05 | -0.07 | 0.92 | 0.79 | -0.41 | 0.38
C=CC(=O)Nc1cc(Nc2nccc(-c3cn(C)c4ccccc34)n2)c(OC)cc1N(C)CCN(C)C [Osimertinib (AZD9291)] | 1.63 | 0.52 | 0.78 | 4.71 | 0.93 | 0.74 | 2.65 | 6.25 | 2.86 | 0.51 | 0.2 | 13.5 | -1.95 | 0.53 | 0.54 | 0.3 | 5.5 | 0.25 | 1.03 | 0.47
COc1ccc(-c2cc3nccn3c(Nc3ncccc3C(N)=O)n2)cc1OC | 1.94 | 0.42 | 0.72 | 6.82 | 0.56 | 1.07 | 1.24 | 1.36 | 1.69 | 1.04 | 1.09 | 10.1 | -0.07 | 0.66 | 0.59 | 0.69 | 4.18 | 0.82 | 0.73 | 0.38
C#Cc1cccc(Nc2ncnc3cc(OC)c(OCCCCCCC(=O)NO)cc23)c1 | 2.9 | 1.18 | -0.05 | 2.33 | 0.11 | 0.09 | 1.73 | 5.97 | 1.01 | 0.37 | 0.04 | 7.33 | -6.18 | 0.35 | 0.58 | 0.66 | 1.72 | 0.49 | 0.91 | -0.06
N#C/C(=C\c1ccc(O)c(O)c1)C(=O)NCc1ccccc1 [AG-490 (Tyrphostin B42)] | 0.05 | 0.41 | 0.78 | 0.12 | 0.27 | -0.29 | 0.09 | -0.45 | 0.47 | 0.43 | -1.22 | -1.56 | -18.1 | 1.95 | 0.64 | 0.9 | -0.03 | 1 | 2.29 | 0.61
O=C(O)c1ccc2c3c1cccc3c(=O)n1c3ccccc3nc21 | 3.28 | 0.56 | 0.18 | 2.82 | 0.62 | 0.23 | 0.91 | 2.73 | 2.31 | 1.19 | 0.77 | 7.31 | 1.51 | 0.41 | 0.73 | 0.15 | 4.49 | 0.29 | 0.54 | 1.19
CC(C)(CO)n1cc(C(=O)c2cncc(NC(=O)Cc3ccc(Cl)cn3)c2)c2cnc(N)nc21 | 1.08 | 0.19 | 0.46 | 0.3 | 0.39 | 0.47 | 0.51 | 0.51 | 1.37 | 0.41 | 0.34 | 5.09 | -0.67 | 0.14 | 0.02 | 0.18 | 2.22 | 0.45 | 1.47 | 0.34

— the supplement of paper PMC9694430
